# Assay results reported in article PMC11062922 (Nature Chemical Biology, 2023).
# Read-outs that look alike come from different tables or passages of the source.
# Assays:
# Design in all cases: species or system human, MV4-11 + K-562 + COLO205 + SK-N-BE2 + OVCAR-8
# [1] = tested on: ADK; conditions: read-out: apparent Kd, n = 1
# [2] = tested on: CAMK2B; conditions: read-out: apparent Kd; compound concentrations:100 nM and 1000 nM (sheet 'Samples'); n = 1
# [3] = tested on: CAMK2D; conditions: read-out: apparent Kd; compound concentrations:100 nM and 1000 nM (sheet 'Samples'); n = 1
# [4] = tested on: CSNK1G1; conditions: read-out: apparent Kd; compound concentrations:100 nM and 1000 nM (sheet 'Samples'); n = 1
# [5] = tested on: EIF2AK1; conditions: read-out: apparent Kd; compound concentrations:100 nM and 1000 nM (sheet 'Samples'); n = 1
# [6] = tested on: ERN2; conditions: read-out: apparent Kd; compound concentrations:100 nM and 1000 nM (sheet 'Samples'); n = 1
# [7] = tested on: FN3KRP; conditions: read-out: apparent Kd; compound concentrations:100 nM and 1000 nM (sheet 'Samples'); n = 1
# [8] = tested on: FN3K; conditions: read-out: apparent Kd; compound concentrations:100 nM and 1000 nM (sheet 'Samples'); n = 1
# [9] = tested on: ICK; conditions: read-out: apparent Kd; compound concentrations:100 nM and 1000 nM (sheet 'Samples'); n = 1
# [10] = tested on: LATS1; conditions: read-out: apparent Kd; compound concentrations:100 nM and 1000 nM (sheet 'Samples'); n = 1
# [11] = tested on: MAP2K1; conditions: read-out: apparent Kd; compound concentrations: 100 nM and 1000 nM (sheet 'Samples'), CATDS: 0.123510753631687; n = 1
# [12] = tested on: MAP2K2; conditions: read-out: apparent Kd; compound concentrations:100 nM and 1000 nM (sheet 'Samples'); n = 1
# [13] = tested on: MAPK3; conditions: read-out: apparent Kd; compound concentrations:100 nM and 1000 nM (sheet 'Samples'); n = 1
# [14] = tested on: NEK2; conditions: read-out: apparent Kd; compound concentrations:100 nM and 1000 nM (sheet 'Samples'); n = 1
# [15] = tested on: NQO2; conditions: read-out: apparent Kd; compound concentrations:100 nM and 1000 nM (sheet 'Samples'); n = 1
# [16] = tested on: NUAK1; conditions: read-out: apparent Kd; compound concentrations:100 nM and 1000 nM (sheet 'Samples'); n = 1
# [17] = tested on: PAK6; conditions: read-out: apparent Kd; compound concentrations:100 nM and 1000 nM (sheet 'Samples'); n = 1
# [18] = tested on: PBK; conditions: read-out: apparent Kd; compound concentrations:100 nM and 1000 nM (sheet 'Samples'); n = 1
# [19] = tested on: PDXK; conditions: read-out: apparent Kd; compound concentrations:100 nM and 1000 nM (sheet 'Samples'); n = 1
# [20] = tested on: PFKP; conditions: read-out: apparent Kd; compound concentrations:100 nM and 1000 nM (sheet 'Samples'); n = 1
# [21] = tested on: PRKX;PRKY; conditions: read-out: apparent Kd; compound concentrations:100 nM and 1000 nM (sheet 'Samples'); n = 1
# [22] = tested on: TESK1; conditions: read-out: apparent Kd; compound concentrations:100 nM and 1000 nM (sheet 'Samples'); n = 1
# [23] = tested on: TP53RK; conditions: read-out: apparent Kd; compound concentrations:100 nM and 1000 nM (sheet 'Samples'); n = 1
# [24] = tested on: COX5A; conditions: read-out: apparent Kd; compound concentrations: 100 nM and 1000 nM (sheet 'Samples'), CATDS: 0.48232246819666902; n = 1
# [25] = tested on: ADCK5; conditions: read-out: apparent Kd; compound concentrations:100 nM and 1000 nM (sheet 'Samples'); n = 1
# [26] = tested on: CDK4; conditions: read-out: apparent Kd; compound concentrations:100 nM and 1000 nM (sheet 'Samples'); n = 1
# [27] = tested on: GSK3A; conditions: read-out: apparent Kd; compound concentrations:100 nM and 1000 nM (sheet 'Samples'); n = 1
# [28] = tested on: ADRBK1; conditions: read-out: apparent Kd; compound concentrations:100 nM and 1000 nM (sheet 'Samples'); n = 1
# [29] = tested on: AKT2; conditions: read-out: apparent Kd; compound concentrations:100 nM and 1000 nM (sheet 'Samples'); n = 1
# [30] = tested on: CDK6; conditions: read-out: apparent Kd; compound concentrations:100 nM and 1000 nM (sheet 'Samples'); n = 1
# [31] = tested on: DDR1; conditions: read-out: apparent Kd; compound concentrations:100 nM and 1000 nM (sheet 'Samples'); n = 1
# [32] = tested on: NNT; conditions: read-out: apparent Kd; compound concentrations:100 nM and 1000 nM (sheet 'Samples'); n = 1
# [33] = tested on: NQO1; conditions: read-out: apparent Kd; compound concentrations:100 nM and 1000 nM (sheet 'Samples'); n = 1
# [34] = tested on: RIOK2; conditions: read-out: apparent Kd; compound concentrations:100 nM and 1000 nM (sheet 'Samples'); n = 1
# [35] = tested on: STK26; conditions: read-out: apparent Kd; compound concentrations:100 nM and 1000 nM (sheet 'Samples'); n = 1
structure (smiles),measurement,setting,value
C[C@@H](c1ccccc1)[C@@H](C(=O)Nc1ccc(I)cc1F)N1C(=O)N[C@H](c2ccc(OC[C@H](O)CO)cc2)C1=O [RO5068760-000],potency estimated from few doses,[1]; compound concentrations:100 nM and 1000 nM (sheet 'Samples'),1 µM
same,potency estimated from few doses,[2],0.544 µM
same,potency estimated from few doses,[3],0.45 µM
same,potency estimated from few doses,[4],2.04 µM
same,potency estimated from few doses,[5],1.39 µM
same,potency estimated from few doses,[6],1.17 µM
same,potency estimated from few doses,[7],0.959 µM
same,potency estimated from few doses,[8],1.2 µM
same,potency estimated from few doses,[9],1.31 µM
same,potency estimated from few doses,[10],1.76 µM
same,potency estimated from few doses,[11],0.183 µM
same,potency estimated from few doses,[12],0.165 µM
same,potency estimated from few doses,[13],1.33 µM
same,potency estimated from few doses,[14],1.57 µM
same,potency estimated from few doses,[15],0.787 µM
same,potency estimated from few doses,[16],1.92 µM
same,potency estimated from few doses,[17],1.73 µM
same,potency estimated from few doses,[18],2.03 µM
same,potency estimated from few doses,[19],0.612 µM
same,potency estimated from few doses,[20],2.22 µM
same,potency estimated from few doses,[21],1.13 µM
same,potency estimated from few doses,[22],0.543 µM
same,potency estimated from few doses,[23],1.62 µM
O=C(Nc1cccc(-c2nn3ccccc3c2-c2ccnc(Nc3cccc(C(F)(F)F)c3)n2)c1)c1c(F)cccc1F [GSK292658A],potency estimated from few doses,"[1]; compound concentrations: 100 nM and 1000 nM (sheet 'Samples'), CATDS: 0.51902262396373799",1.33 µM
same,potency estimated from few doses,[24],1.54 µM
O=C(Nc1n[nH]c2nc(-c3nccs3)c(Br)cc12)C1CCCC1 [SB-742609],potency estimated from few doses,[25],1.31 µM
same,potency estimated from few doses,[26],1.11 µM
same,potency estimated from few doses,[27],0.519 µM
COC(=O)Nc1nc2ccc(Oc3ccc(NC(=O)Nc4cc(C(F)(F)F)ccc4F)cc3)cc2n1C.Cl [GW692089A],potency estimated from few doses,[25],1.77 µM
same,potency estimated from few doses,[28],1.5 µM
same,potency estimated from few doses,[29],2.41 µM
same,potency estimated from few doses,[26],2.2 µM
same,potency estimated from few doses,[30],2.3 µM
same,potency estimated from few doses,[31],1.03 µM
same,potency estimated from few doses,[12],2.02 µM
same,potency estimated from few doses,[32],1.91 µM
same,potency estimated from few doses,[33],1.81 µM
same,potency estimated from few doses,[34],2.17 µM
same,potency estimated from few doses,[35],1.76 µM
same,potency estimated from few doses,[23],1.4 µM
